Hits are enriched below; roughly 2.1% of the tested compounds scored in any of these assays.
APP transl inh = APP translation inhibition; 0.82% of 190,000 active; inhibition, % at 2 µM; SH-SY5Y APP 5'UTR-luciferase reporter, luminescence;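 active = inhibition above a set limit, derived from the sample mean plus 3 SD, cut at about 45% in these data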
BaF3 tox = parental Ba/F3 viability inhibition as JAK2V617F counter-screen; inhibition, % at 5.6 µM; CellTiter-Glo ATP luminescence; 1.1% of 220,000 active;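 active = inhibition above a per-campaign cutoff, the mean inhibition of all tested compounds plus 3 SD, cut at about 27% in these data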;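 also: 0% = DMSO wells and 100% = JAK Inhibitor I control wells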
KLF5 inh = suppresses KLF5 promoter-driven expression; DLD-1 KLF5 promoter-luciferase reporter, luminescence; inhibition, % at 5 µM; 0.23% of 290,000 active;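 active = inhibition above a per-plate limit of that plate's mean compound inhibition plus 3 SD, cut at about 60% in these data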;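 also: 0% = DMSO wells and 100% = LY294002 at 200 µM; higher means less KLF5 promoter-driven luciferase light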
Ba/F3 V617F tox = lowers viability of Ba/F3 cells expressing EpoR and JAK2V617F; ATP luminescence; 1.1% of 220,000 active; inhibition, % at 5.6 µM;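 active = inhibition above the campaign mean plus 3 SD over all tested compounds, cut at about 24% in these data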;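 also: cytokine-independent growth of Ba/F3 cells driven by EpoR plus mutant JAK2; 0% = DMSO-treated cells and 100% = JAK inhibitor I control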
aSyn UTR inh = MLPCN primary screen, SNCA 5' untranslated region | alpha-synuclein 5'UTR reporter, inhibitor activity | inhibition, % (tested at 7.5 µM) | 0.82% of 300,000 active; in the data active = inhibition above about 60%;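 also: H4 neuroglioblastoma cells stably carrying SNCA 5'UTR luciferase fusion; 0% = DMSO wells and 100% = positive control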
IEC-6 cytotox = IEC-6 cytotoxicity, counter-screen for KLF5 inhibitors | luminescence viability | inhibition, % at 5 µM | 0.78% of 290,000 active | AID 1825; in the data active = inhibition above about 22%;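 also: 0% = plate median of test compound wells and 100% = cytotoxic reference compound wells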
BaF3 parental 2 = parental Ba/F3 viability inhibition for JAK2V617F counter-screen; shares compounds with Ba/F3 V617F tox; CellTiter-Glo luminescence; cells kept alive by added IL-3; inhibition, % at 5.6 µM; 31% of 580 active; AID 1520;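 active = cell growth inhibition above the hit limit set in the earlier mutant JAK2 cell screen, cut at about 27% in these data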;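 also: plate controls were DMSO-treated cells for no effect and JAK Inhibitor I control wells for full effect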
JAK2V617F conf = Ba/F3 EpoR-JAK2V617F viability loss, confirmation | AID 1521 | CellTiter-Glo luminescence | 66% of 580 active | shares compounds with Ba/F3 V617F tox | inhibition, % at 5.6 µM;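 active = mean inhibition above the hit cutoff derived in the earlier primary screen, cut at about 25% in these data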;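 also: 0% = DMSO-treated cells and 100% = JAK inhibitor I control wells; higher means lower luminescence from reduced cell ATP and viability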
Numbers without * were called inactive; . = not tested or not shown.

SMILES | APP transl inh | BaF3 tox | KLF5 inh | Ba/F3 V617F tox | aSyn UTR inh | IEC-6 cytotox | BaF3 parental 2 | JAK2V617F conf
N#CC1=C2SCC(O)(c3ccccc3)N2C(=O)CC1c1ccccc1F (centres undefined) | -3 | 17 | 21 | 27* | -18 | 15 | 20 | 25*
Oc1ccc(-c2csc(-c3ccccc3)n2)cc1O | -53 | 23 | -141 | 57* | -224 | 6 | 27* | 93*
CC(C)(C)/C(O)=C/c1nc2cc(Cl)ccc2oc1=O | . | 5 | -37 | 37* | -5 | -1 | 8 | 78*
Cc1nn(Cc2ccc(C(=O)N3CCN(C(=O)c4ccco4)CC3)o2)c(C)c1[N+](=O)[O-] | . | . | -4 | . | 6 | -4 | . | .
Cc1ccc(S(=O)(=O)Nc2c(C(=O)O)[nH]c3ccccc23)c(C)c1 | . | . | -32 | . | 45 | -6 | . | .
COc1ccc(-c2nc(CS(=O)(=O)CC(=O)NCc3ccccc3OC)c(C)o2)cc1 | . | . | -23 | . | -1 | 0 | . | .
O=C(c1cccnc1)N1CCN(C/C=C/c2ccccc2)CC1 | -9 | 6 | -18 | 0 | 15 | 3 | . | .
COc1ccc(C)cc1NC(=O)C1CCN(C(=O)Cc2ccccc2)CC1 | 2 | 8 | 1 | 41* | -15 | 2 | 0 | 4
COc1ccc(-c2noc(CCC(=O)NC3CCCCCC3)n2)cc1 | . | . | -15 | . | -15 | 4 | . | .
CCOC(=O)C(=NC1CCCCC1)NNc1cccc(C(F)(F)F)c1 | -7 | 2 | -17 | 36* | -24 | 8 | 0 | 3
Cc1csc(NC(=O)c2cc3c(C)nn(Cc4ccccc4Cl)c3s2)n1 | 0 | 10 | -24 | 36* | 31 | 1 | 24 | 27*
CCOc1cc(/C=N/NC(=O)C2CC2)ccc1OC(C)C | . | . | -13 | . | . | -2 | . | .
COC1(OC)C(/C=C/c2ccc(Cl)cc2)C(C#N)(C#N)C1(OC)OC (centres undefined) | 10 | 13 | 21 | 81* | -51 | 20 | 2 | 73*
Cc1ccc(C(=O)c2c(C)oc3c2C(=O)C(=O)c2ccccc2-3)cc1 | -15 | 3 | -20 | 27* | -21 | 16 | 1 | 33*
CCCOc1ccc(/C=N/Nc2cccc([N+](=O)[O-])c2)c(O)c1 | -15 | 1 | -39 | 1 | -164 | -6 | . | .
O=C(N/N=C/c1cc2c3c(c1O)CCCN3CCC2)c1ccccc1O | 85* | 5 | 5 | 35* | 104* | -5 | 95* | 96*
O=c1cnn([C@@H]2O[C@H](CO)[C@@H](O)[C@H]2O)c(=O)[nH]1 | -2 | 11 | 40 | 36* | 8 | 16 | 3 | 68*
Cn1c(=N)n(CC(=O)O)c2ccccc21 | -1 | 8 | -33 | 8 | -9 | 2 | . | .
Cc1ccc(NC(=S)N(CCCN2CCC(C)CC2)Cc2ccco2)cc1C | 5 | 14 | -27 | 25* | -4 | -4 | 29* | 46*
CC(C)Cc1ccc(C(=O)NCCOc2ccccc2)o1 | . | . | -57 | . | 17 | -11 | . | .
CC#CC[N+](C)(C)CC(=O)c1ccccc1 | . | 0 | -12 | 0 | 0 | -2 | . | .
CS(=O)c1ccc(-n2c(=O)n(Cc3ccccc3)c(=O)c3[nH]cnc32)cc1 (centres undefined) | . | . | -10 | . | -2 | 0 | . | .
COc1cccc(/C=N/NC(=O)c2[nH]c(C)c(C(=O)N/N=C/c3cccc(OC)c3O)c2C)c1O | 11 | 5 | 21 | 42* | 49 | -7 | 12 | 70*
O=C(O)COc1ccccc1/C=C1\SC(=S)N(c2cccnc2)C1=O | . | -1 | -16 | 82* | 8 | 6 | -4 | 12
CCC(C)c1ccccc1N1CC(C(=O)Nc2ccc(C)c(S(=O)(=O)N3CCOCC3)c2)CC1=O (centres undefined) | . | . | . | . | -9 | . | . | .
CN1CCN(/N=C/c2ccc(N(C)c3ccccc3)cc2)CC1 | -7 | 10 | -7 | 5 | -21 | 1 | . | .

Assay outcomes deposited in PubChem BioAssay by several laboratories.
